Source: PubChem BioAssay (EPA / NIEHS)
“And” between values parts separate entries of the source, which are not always exact repeats. Equal values may be shown once. The source holds several records for some structures; these can differ, active in one and inactive in another. The source made the active and inactive calls. The calls were made as follows: active = hit-call score of the fitted dose curve at least 0.9, where 1 is the maximum; inactive = score below 0.9.

How the values were obtained:
[1] = read-out: C-C motif chemokine 2 (Homo sapiens) (UniProt P13500); experiment: BSK_KF3CT_MCP1: BioMAP Diversity Plus: KF3CT Assay for Monocyte Chemoattractant Protein 1 (MCP1/CCL2) Biomarker Activity (AID 2283073); details: primary human keratinocytes with fibroblasts; actives raise or lower the signal
Summary of the method: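 Human keratinocyte plus foreskin fibroblast primary co-culture exposed to chemical for 24 h. MCP-1 levels measured by ELISA. Bidirectional curve fitting relative to DMSO negative control as baseline.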

[2] = read-out: Matrix Metallopeptidase 9 (MMP9), MMP9 (gene 4318); experiment: BSK_KF3CT_MMP9: BioMAP Diversity Plus: KF3CT Assay for Matrix Metallopeptidase 9 (MMP9) Biomarker Activity (AID 2283074); details: primary human keratinocytes with fibroblasts; actives raise or lower the signal;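 as to AC50: MMP9 protein level quantified by ELISA in the co-culture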
Summary of the method: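 MMP-9 quantified by ELISA after 24 h chemical treatment of primary human skin keratinocyte/fibroblast co-cultures; gain or loss fitted against DMSO, with parallel SRB staining (0.1% SRB, 560 nm) for overt cytotoxicity.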

[3] = read-out: urokinase plasminogen activator (uPA), PLAU (gene 5328); experiment: BSK_KF3CT_uPA: BioMAP Diversity Plus: KF3CT Assay for urokinase plasminogen activator (uPA) Biomarker Activity (AID 2283075); details: primary human keratinocytes with fibroblasts; actives raise or lower the signal
Summary of the method: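 ELISA read-out of uPA 24 h after dosing human skin keratinocytes co-cultured with foreskin fibroblasts. Signal change fitted both ways relative to DMSO; sulforhodamine B on parallel cultures marks overt cytotoxicity.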

[4] = read-out: CD40, CD40 (gene 958); experiment: BSK_LPS_CD40: BioMAP Diversity Plus: LPS Assay for CD40 Biomarker Activity (AID 2283076); details: primary human HUVEC with PBMC; actives raise or lower the signal
Summary of the method: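 Primary human umbilical vein endothelial cells co-cultured with peripheral blood mononuclear cells, LPS-stimulated, were dosed with chemical and read 24 h later. CD40 levels were measured by ELISA and fitted bidirectionally against DMSO as negative control and baseline.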

[5] = read-out: E-selectin (Homo sapiens) (UniProt P16581); experiment: BSK_LPS_Eselectin: BioMAP Diversity Plus: LPS Assay for Eselectin Biomarker Activity (AID 2283077); details: primary human HUVEC with PBMC; actives raise or lower the signal
Summary of the method: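 Human umbilical vein endothelial cells co-cultured with peripheral blood mononuclear cells under LPS stimulation; E-selectin measured by ELISA 24 h after chemical dosing. Activity fitted bidirectionally against DMSO as negative control and baseline.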

[6] = read-out: Interleukin-8 (IL8), CXCL8 (gene 3576); experiment: BSK_LPS_IL8: BioMAP Diversity Plus: LPS Assay for Interleukin-8 (IL8) Biomarker Activity (AID 2283078); details: primary human HUVEC with PBMC; actives raise or lower the signal
Summary of the method: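 Human umbilical vein endothelial cells co-cultured with PBMC were stimulated with LPS; IL-8 levels were measured by ELISA 24 h after chemical dosing. Activity was fitted bidirectionally against DMSO as negative control and baseline.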

[7] = BSK_LPS_SRB: Viability Assessment in the BioMAP Diversity Plus: LPS Assay (AID 2283079); details: primary human HUVEC with PBMC;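 also: total protein by sulforhodamine B absorbance as a cytotoxicity measure; measured one day after compound addition; fitted in both directions against DMSO so loss or gain of signal counts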
Summary of the method: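 Human umbilical vein endothelial cells co-cultured with PBMC (LPS system) were dosed for 24 h. Total protein was stained with 0.1% sulforhodamine B after 10% TCA fixation, read at 560 nm, and fitted bidirectionally against DMSO baseline.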

[8] = read-out: Interleukin-1 alpha (IL1a), IL1A (gene 3552); experiment: BSK_LPS_IL1a: BioMAP Diversity Plus: LPS Assay for Interleukin-1 alpha (IL1a) Biomarker Activity (AID 2283080); details: primary human HUVEC with PBMC; actives raise or lower the signal
Summary of the method: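 Human umbilical vein endothelial cells co-cultured with peripheral blood mononuclear cells were LPS-stimulated and exposed to test chemicals for 24 h. IL-1 alpha was quantified by ELISA, with bidirectional curve fitting against DMSO as the negative control and baseline.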

[9] = read-out: Monocyte Chemoattractant Protein-1 (MCP1), CCL2 (gene 6347); experiment: BSK_LPS_MCP1: BioMAP Diversity Plus: LPS Assay for Monocyte Chemoattractant Protein-1 (MCP1) Biomarker Activity (AID 2283081); details: primary human HUVEC with PBMC; actives raise or lower the signal;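 as to AC50: secreted MCP-1 protein quantified by ELISA in culture supernatant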
Summary of the method: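 HUVEC plus PBMC co-culture (human primary cells, LPS system) exposed to test chemical for 24 h; MCP-1 measured by ELISA. Bidirectional curve fitting against DMSO baseline; parallel SRB total-protein staining flags overt cytotoxicity.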

[10] = BSK_LPS_PGE2: BioMAP Diversity Plus: LPS Assay for Prostaglandin E2 (PGE2) Biomarker Activity (AID 2283082); details: primary human HUVEC with PBMC; actives raise or lower the signal
Summary of the method: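 ELISA read-out of PGE2 from human umbilical vein endothelial cells co-cultured with peripheral blood mononuclear cells under LPS, 24 h post-dose. Gain or loss of signal scored relative to DMSO baseline.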

[11] = read-out: Macrophage colony-stimulating factor (MCSF), CSF1 (gene 1435); experiment: BSK_LPS_MCSF: BioMAP Diversity Plus: LPS Assay for Macrophage colony-stimulating factor (MCSF) Biomarker Activity (AID 2283083); details: primary human HUVEC with PBMC; actives raise or lower the signal
Summary of the method: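 Human umbilical vein endothelial cells co-cultured with peripheral blood mononuclear cells were exposed to compound for 24 h. M-CSF levels were measured by ELISA, and bidirectional curve fitting used DMSO as the negative control and baseline.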

[12] = read-out: Tissue Factor, F3 (gene 2152); experiment: BSK_LPS_TissueFactor: BioMAP Diversity Plus: LPS Assay for Tissue Factor Biomarker Activity (AID 2283084); details: primary human HUVEC with PBMC; actives raise or lower the signal
Summary of the method: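 Human umbilical vein endothelial cells co-cultured with peripheral blood mononuclear cells were dosed and stimulated with LPS. Cell-surface CD142 was quantified by ELISA at 24 h. Activity was fitted bidirectionally against DMSO baseline.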

[13] = read-out: Tumor necrosis factor (Homo sapiens) (UniProt P01375); experiment: BSK_LPS_TNFa: BioMAP Diversity Plus: LPS Assay for Tumour Necrosis Factor alpha (TNFa) Biomarker Activity (AID 2283085); details: primary human HUVEC with PBMC; actives raise or lower the signal
Summary of the method: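 HUVEC/PBMC co-culture, LPS-stimulated; 24 h post-dose; TNFa by ELISA; gain or loss of signal fitted bidirectionally vs DMSO baseline.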

[14] = read-out: Vascular cell adhesion molecule 1 (VCAM1), VCAM1 (gene 7412); experiment: BSK_LPS_VCAM1: BioMAP Diversity Plus: LPS Assay for Vascular cell adhesion molecule 1 (VCAM1) Biomarker Activity (AID 2283086); details: primary human HUVEC with PBMC; actives raise or lower the signal
Summary of the method: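 ELISA read-out of VCAM-1 at 24 h post-dosing in an LPS-driven HUVEC/PBMC primary human co-culture; gain or loss of signal fitted bidirectionally against DMSO baseline. Cytotoxicity tracked in parallel cultures by SRB total-protein staining.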

[15] = read-out: CD38, CD38 (gene 952); experiment: BSK_SAg_CD38: BioMAP Diversity Plus: SAg Assay for CD38 Biomarker Activity (AID 2283087); details: primary human HUVEC with PBMC; actives raise or lower the signal
Summary of the method: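 Measures CD38 on a human endothelial/PBMC co-culture driven by SEB and TSST-1, 24 h after compound exposure, using ELISA with fluorescence detection; DMSO defines baseline for bidirectional curve fitting.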

[16] = read-out: CD40, CD40 (gene 958); experiment: BSK_SAg_CD40: BioMAP Diversity Plus: SAg Assay for CD40 Biomarker Activity (AID 2283088); details: primary human HUVEC with PBMC; actives raise or lower the signal
Summary of the method: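 Human umbilical vein endothelial cells co-cultured with PBMC; CD40 levels measured by ELISA with fluorescence read-out 24 h after chemical dosing. Gain or loss of signal fitted bidirectionally against DMSO baseline.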

[17] = read-out: CD69, CD69 (gene 969); experiment: BSK_SAg_CD69: BioMAP Diversity Plus: SAg Assay for CD69 Biomarker Activity (AID 2283089); details: primary human HUVEC with PBMC; actives raise or lower the signal;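 as to AC50: cell surface CD69 protein quantified by ELISA with fluorescence detection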
Summary of the method: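 Primary human vascular co-culture (umbilical vein endothelium with peripheral blood mononuclear cells) exposed to test chemical for 24 h. CD69 levels quantified by fluorescence ELISA; DMSO served as negative control for bidirectional fitting.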

[18] = read-out: Monocyte Chemoattractant Protein-1 (MCP1), CCL2 (gene 6347); experiment: BSK_SAg_MCP1: BioMAP Diversity Plus: SAg Assay for Monocyte Chemoattractant Protein-1 (MCP1) Biomarker Activity (AID 2283090); details: primary human HUVEC with PBMC; actives raise or lower the signal
Summary of the method: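 Values derive from bidirectional fitting of ELISA-measured MCP1 against DMSO controls. Readings were taken 24 h after dosing human vascular endothelial cells co-cultured with peripheral blood mononuclear cells under superantigen stimulation.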

[19] = read-out: E-selectin (Homo sapiens) (UniProt P16581); experiment: BSK_SAg_Eselectin: BioMAP Diversity Plus: SAg Assay for Eselectin Biomarker Activity (AID 2283091); details: primary human HUVEC with PBMC; actives raise or lower the signal
Summary of the method: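 HUVEC co-cultured with PBMC, compound dosed then read at 24 h; E-selectin measured by ELISA. Activity fitted bidirectionally against DMSO as negative control and baseline.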

[20] = read-out: Monokine induced gamma interferon (MIG), CXCL9 (gene 4283); experiment: BSK_SAg_MIG: BioMAP Diversity Plus: SAg Assay for Monokine induced gamma interferon (MIG) Biomarker Activity (AID 2283092); details: primary human HUVEC with PBMC; actives raise or lower the signal
Summary of the method: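 Endothelial cells and PBMC were co-cultured, exposed to test chemicals, and sampled 24 h later. MIG was measured by ELISA, and responses were fitted in both directions relative to DMSO.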

Measured: AC50

E-selectin (Homo sapiens), sequence (P16581 whole entry, looked up): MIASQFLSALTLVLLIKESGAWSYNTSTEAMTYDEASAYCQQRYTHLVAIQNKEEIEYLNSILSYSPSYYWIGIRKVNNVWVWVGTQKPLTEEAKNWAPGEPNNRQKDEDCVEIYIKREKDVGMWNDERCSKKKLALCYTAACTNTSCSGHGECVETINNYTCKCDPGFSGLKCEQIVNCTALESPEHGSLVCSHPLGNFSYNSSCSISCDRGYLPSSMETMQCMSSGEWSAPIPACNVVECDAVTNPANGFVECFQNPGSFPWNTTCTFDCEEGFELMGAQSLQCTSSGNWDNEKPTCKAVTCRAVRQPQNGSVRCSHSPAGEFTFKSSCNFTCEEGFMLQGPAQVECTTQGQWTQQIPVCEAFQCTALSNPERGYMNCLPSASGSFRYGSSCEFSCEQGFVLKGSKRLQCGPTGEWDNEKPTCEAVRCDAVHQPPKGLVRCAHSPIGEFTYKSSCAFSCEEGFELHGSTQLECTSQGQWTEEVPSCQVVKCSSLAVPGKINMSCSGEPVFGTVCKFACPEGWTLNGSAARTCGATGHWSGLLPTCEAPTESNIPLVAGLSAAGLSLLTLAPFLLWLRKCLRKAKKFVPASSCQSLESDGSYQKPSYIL
Tumor necrosis factor (Homo sapiens), sequence (P01375 whole entry, looked up): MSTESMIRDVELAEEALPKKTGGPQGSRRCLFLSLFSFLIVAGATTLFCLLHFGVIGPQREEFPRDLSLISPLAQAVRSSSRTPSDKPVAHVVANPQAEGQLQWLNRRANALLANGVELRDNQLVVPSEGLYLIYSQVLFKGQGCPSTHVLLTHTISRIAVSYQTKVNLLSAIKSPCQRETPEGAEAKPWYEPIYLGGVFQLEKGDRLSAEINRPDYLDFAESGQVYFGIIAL

COC(=O)CCCCC(=O)OC
inactive: all assays above

OCCC(F)(F)C(F)(F)C(F)(F)C(F)(F)C(F)(F)C(F)(F)C(F)(F)C(F)(F)F
active: [1] 20.1 µM and 18 µM | [2] 13.6 µM and 12.2 µM | [3] 17.1 µM and 19.1 µM | [4] 30.6 µM and 29.1 µM | [5] 40 µM and 30 µM | [6] 30 µM | [8] 18.7 µM and 23.8 µM | [9] 30.8 µM and 21.8 µM | [11] 43.2 µM and 5.95 µM | [12] 45.6 µM | [14] 24.3 µM and 33.3 µM and 18.8 µM | [15] 29.1 µM and 27.8 µM | [16] 29.1 µM and 23.8 µM | [17] 26 µM and 38.3 µM | [18] 43 µM and 23.1 µM | [19] 39.2 µM and 31.9 µM | [20] 46.3 µM and 43.8 µM
inactive: [1] | [2] | [3] | [4] | [5] | [6] | [8] | [9] | [10] | [11] | [12] | [15] | [16] | [17] | [18] | [19] | [20]
